# Active and inactive are the calls of the source. The call rests on the fitted dose curve; in most records, active means well fitted curve in the direction sought with a large enough effect in the repeat runs; inconclusive means weak or mixed curves; inactive means flat fitted curve, though single readings scatter.
# Assay: qHTS assay to test for compound auto fluorescence at 535 nm (green) in HepG2 cell free culture (AID 720686)
# Details: Cell-free medium, green autofluorescence 485/535 nm; series mostly up to 91.3 µM
# Source text: U.S. Tox21 Program National Center for Advancing Translational Sciences [NCATS] NIH Chemical Genomics Center [NCGC] U.S. Environmental Protection Agency [EPA] National Institutes of Environmental Health Sciences [NIEHS] National Toxicology Program [NTP] U.S. Food and Drug Administration [FDA] Tox21 Assay Overview: Compound auto fluorescence often interferes with screening of the compound library against various biological targets and signaling pathways. Some of these compounds may have fluorophoric properties. Such properties may interfere with the assay outputs resulting in false positives and/or negatives. To decrease such complications and ensure the compound activities are relevant in terms of biological response, the Tox21 10K compound library was screened for auto fluorescence. From the fluorophores used as reporter signals in our screening assays, the auto fluorescence equivalencies of compounds against three fluorophores have been evaluated: Triamterene, Fluorescein and Rose Bengal sodium for blue, green and red fluorescence, respectively. The fluorescence intensities were measured using Excitation/Emission wavelengths at 405/460nm, 485/535nm and 540/590nm for blue, green and red labels, respectively. This assay includes the green fluorescence data.
# Tox21 Assay Protocol Summary: 5 uL of culture medium (MEM containing 10% FBS) per well was dispensed into black wall/clear bottom 1536-well plates using a Multidrop Combi Dispenser (ThermoFisher Scientific, Waltham, MA). After 23 nL compound or DMSO vehicle was transferred into assay plate by a pintool work station (Kalypsys, San Diego, CA), fluorescence intensities in the assay plates were measured by an Envision (PerkinElmer, Shelton, CT) plate reader using three labels for measuring blue, green and red fluorescence at […] 460, 535 and 590nm respectively.
# On the % scale 0 is the no-effect control and ±100 the full control effect.
Structure (SMILES),outcome,"fluorescence, % of fluorescein control"
COP(=O)(O)OC,inactive,–
O=C(O)C(Br)(Br)Br,inactive,–
c1ccc2c(c1)CCNC2,inactive,–
CCNc1nc(NCC)nc(SC)n1,inactive,–
CC[C@H](O)C(C[C@H](C)N(C)C)(c1ccccc1)c1ccccc1,inactive,–
C=CCc1cc(OC)c2c(c1)OCO2,inactive,–
CC(C)C(C)(N)C#N (stereo not given),inactive,–
CON(C)C(=O)Nc1ccc(Br)c(Cl)c1,inactive,–
CC(C)(C)c1cc(O)ccc1O,inactive,–
Cc1ccc2cc(C)ccc2c1,inactive,–
CCC(C)(C#N)N=NC(C)(C#N)CC (stereo not given),inactive,–
N#CN=C1SCCN1Cc1ccc(Cl)nc1,inactive,–
Clc1nc(Cl)nc(Nc2ccccc2Cl)n1,inactive,–
O=c1[nH]oc2c1CCNC2,inactive,–
CCN(CC)C1CCCCC1,inactive,–
CC(C)c1ccc(O)cc1,inactive,–
CCN(CC)CCOC(=O)C(O)(c1ccccc1)c1ccccc1,inactive,–
COC(=O)c1ccccc1CS(=O)(=O)NC(=O)Nc1nc(OC)cc(OC)n1,inactive,–
NCC1(CC(=O)O)CCCCC1,–,-0.0096% [at 18.6 µM] (inactive)
CC1=C2[C@H]3OC(=O)[C@@H](C)[C@@H]3CC[C@@]2(C)C=CC1=O,inactive,–

Structure (SMILES),outcome,"fluorescence, % of fluorescein control"
CC(C)(C)NC[C@H](O)c1ccc(O)cc1Cl,inactive,–
Cl/C=C/CCl,inactive,–
CCOP(=S)(OCC)SCCl,inactive,–
C=C1CC[C@@]2(O)[C@H]3Cc4ccc(O)c5c4[C@@]2(CCN3CC2CC2)[C@H]1O5,inactive,–
CCNP(=S)(OC)O/C(C)=C/C(=O)OC(C)C (stereo not given),inactive,–
O=[N+]([O-])c1cccc(CCl)c1,inactive,–
COc1ccc(C=O)cc1O,inactive,–
C/C(=N\NC(=O)Nc1cc(F)cc(F)c1)c1ncccc1C(=O)O,inactive,–
C/C=C/CC#N,inactive,–
CCCC[N+](=O)[O-],inactive,–
CC(Cl)(Cl)Cl,inactive,–
COc1ccccc1OC,inactive,–
CCC1(c2ccccc2)CCC(=O)NC1=O (stereo not given),inactive,–
CN1COCN(Cc2cnc(Cl)s2)/C1=N\[N+](=O)[O-],inactive,–
CN=CNc1ccc(C)cc1C,inactive,–
CCCCCCCCSC(=O)Oc1cc(Cl)nnc1-c1ccccc1,inactive,–
CCOP(=O)(CN(CCO)CCO)OCC,inactive,–
CC[C@H](N)c1ccccc1,inactive,–
CCCOC(=O)Cc1ccc(OCC(=O)N(CC)CC)c(OC)c1,inactive,–
Cc1ccc(-c2nc3ccc(C)cn3c2CC(=O)N(C)C)cc1,inactive,–

# From PubChem BioAssay (Tox21)
